# Data reported in PMC5700166.
# Target: GST-Hu-p50 (Homo sapiens, UniProt P19838 7-356)
# Experiment: protein-binding microarray (PBM); PBM: ~300 nM protein, 6 mM HEPES pH 7.8, 80 mM KCl, 0.5 mM EDTA, 0.5 mM EGTA, 6% glycerol, 35 ng/ul poly-dIdC, 1% milk, 1 h, room temperature; Ap Aiptasia and Nv Nematostella (sea anemones) / Co Capsaspora / Aq Amphimedon (sponge) / Dm Drosophila / Hu human; RHD is the Rel homology domain; high values mean tight binding
# Details: dsDNA, one strand shown
# GST-Hu-p50, sequence (P19838 7-356): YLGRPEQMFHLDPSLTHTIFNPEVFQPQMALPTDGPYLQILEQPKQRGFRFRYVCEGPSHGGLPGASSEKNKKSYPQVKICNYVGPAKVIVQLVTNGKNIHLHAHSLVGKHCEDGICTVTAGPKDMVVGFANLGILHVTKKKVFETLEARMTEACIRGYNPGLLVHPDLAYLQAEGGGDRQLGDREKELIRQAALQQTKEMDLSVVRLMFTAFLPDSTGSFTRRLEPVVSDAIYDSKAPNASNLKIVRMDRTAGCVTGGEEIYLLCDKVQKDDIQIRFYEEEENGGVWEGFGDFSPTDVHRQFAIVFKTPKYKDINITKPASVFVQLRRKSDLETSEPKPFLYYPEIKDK
row,Sequence,binding signal [z-score]
1,CCGATTAACATCAGGGGTTTCCATGATGTTAATCGGGTCTTGATTCGCTTGACGCTGCTG,4.95
2,CCGATTAACATCAGGGATTCTCATGATGTTAATCGGGTCTTGATTCGCTTGACGCTGCTG,1.91
3,CCGATTAACATCACGAGATTCCCTGATGTTAATCGGGTCTTGATTCGCTTGACGCTGCTG,2.64
4,CCGATTAACATCAAGGCATTCCCTGATGTTAATCGGGTCTTGATTCGCTTGACGCTGCTG,1.31
5,CCGATTAACATCAAGTGTTTCCCTGATGTTAATCGGGTCTTGATTCGCTTGACGCTGCTG,1.3
6,CCGATTAACATCATCAGGGAAAATGATGTTAATCGGGTCTTGATTCGCTTGACGCTGCTG,2.83
7,CCGATTAACATCAGGGGAACACATGATGTTAATCGGGTCTTGATTCGCTTGACGCTGCTG,3.37
8,CCGATTAACATCAGGCACCCCCCTGATGTTAATCGGGTCTTGATTCGCTTGACGCTGCTG,4.38
9,CCGATTAACATCACGTATTTCCCTGATGTTAATCGGGTCTTGATTCGCTTGACGCTGCTG,3.02
10,CCGATTAACATCACGGAATACCCTGATGTTAATCGGGTCTTGATTCGCTTGACGCTGCTG,3.41
11,CCGATTAACATCACGGATTTCCCTGATGTTAATCGGGTCTTGATTCGCTTGACGCTGCTG,3.76
12,CCGATTAACATCAAATAGGGAATTGATGTTAATCGGGTCTTGATTCGCTTGACGCTGCTG,3.55
13,CCGATTAACATCAGGGGGGGTGATGATGTTAATCGGGTCTTGATTCGCTTGACGCTGCTG,4.13
14,CCGATTAACATCAGGGGGATGTATGATGTTAATCGGGTCTTGATTCGCTTGACGCTGCTG,4.84
15,CCGATTAACATCAGAATTCCCGCTGATGTTAATCGGGTCTTGATTCGCTTGACGCTGCTG,3.53
16,CCGATTAACATCAGGGGGTTAACTGATGTTAATCGGGTCTTGATTCGCTTGACGCTGCTG,4.57
17,CCGATTAACATCATGGAGGGAGGTGATGTTAATCGGGTCTTGATTCGCTTGACGCTGCTG,1.63
18,CCGATTAACATCAGGAAACTACCTGATGTTAATCGGGTCTTGATTCGCTTGACGCTGCTG,3.87
19,CCGATTAACATCACCCATGGGAATGATGTTAATCGGGTCTTGATTCGCTTGACGCTGCTG,1.43
20,CCGATTAACATCATTCGGGAAAATGATGTTAATCGGGTCTTGATTCGCTTGACGCTGCTG,3.03
21,CCGATTAACATCAGGGACTCACCTGATGTTAATCGGGTCTTGATTCGCTTGACGCTGCTG,3
22,CCGATTAACATCACCCCAGCCCCTGATGTTAATCGGGTCTTGATTCGCTTGACGCTGCTG,2.68
23,CCGATTAACATCAAAAATTTTCCTGATGTTAATCGGGTCTTGATTCGCTTGACGCTGCTG,2.23
24,CCGATTAACATCAGGGGGTACACTGATGTTAATCGGGTCTTGATTCGCTTGACGCTGCTG,3.13
25,CCGATTAACATCAGGAGACTCCCTGATGTTAATCGGGTCTTGATTCGCTTGACGCTGCTG,1.93
